Laboratory results reported in PubChem BioAssay (NCATS).
Results filed as inconclusive are left out. Calls of active or inactive are those of the source. Unless noted, the call rests on the fitted dose curve; in most records, active means well fitted curve in the direction sought with a large enough effect; inconclusive means small, poorly fitted or top-dose-only effect, or another doubt; inactive means no such curve, though single readings can be large; an effect the other way counts as inactive or inconclusive.

Assays:
[1] = target: M-phase phosphoprotein 8 (Homo sapiens) (UniProt Q99549); experiment: qHTS Validation Assay for Inhibitors for MPP8 Chromodomain Interactions with Methylated Histone Tails (AID 488949); further: nearly all actives have a fitted effect of over 55% in size; further: potency means the concentration at half of the fitted maximal effect
Sequence of M-phase phosphoprotein 8 (Homo sapiens) (Q99549 whole entry, looked up): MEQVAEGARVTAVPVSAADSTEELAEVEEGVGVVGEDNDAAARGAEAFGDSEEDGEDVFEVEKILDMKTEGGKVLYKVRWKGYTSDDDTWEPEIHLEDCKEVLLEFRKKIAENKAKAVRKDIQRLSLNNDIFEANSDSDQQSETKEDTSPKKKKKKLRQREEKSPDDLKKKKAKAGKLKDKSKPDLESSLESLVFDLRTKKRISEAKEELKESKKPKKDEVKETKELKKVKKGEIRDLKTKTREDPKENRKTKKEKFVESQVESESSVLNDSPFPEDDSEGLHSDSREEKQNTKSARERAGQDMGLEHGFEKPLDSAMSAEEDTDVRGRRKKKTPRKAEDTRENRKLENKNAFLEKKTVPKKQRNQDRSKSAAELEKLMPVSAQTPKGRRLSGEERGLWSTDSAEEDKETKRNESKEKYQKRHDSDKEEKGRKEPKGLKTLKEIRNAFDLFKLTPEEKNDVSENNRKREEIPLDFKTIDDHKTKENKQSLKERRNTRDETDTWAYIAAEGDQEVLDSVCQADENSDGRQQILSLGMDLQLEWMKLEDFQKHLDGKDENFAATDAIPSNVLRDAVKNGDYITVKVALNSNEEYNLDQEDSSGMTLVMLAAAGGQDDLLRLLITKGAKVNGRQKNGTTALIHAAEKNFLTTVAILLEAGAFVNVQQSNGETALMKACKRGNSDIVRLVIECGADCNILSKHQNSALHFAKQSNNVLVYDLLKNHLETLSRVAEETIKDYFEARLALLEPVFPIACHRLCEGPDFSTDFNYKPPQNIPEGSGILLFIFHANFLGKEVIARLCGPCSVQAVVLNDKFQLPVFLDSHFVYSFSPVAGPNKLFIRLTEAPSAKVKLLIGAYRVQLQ
How it was run: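 AlphaScreen read-out: streptavidin donor and nickel chelate acceptor beads (final 10 ug/mL), 30 min in the dark at RT. Complex of 50 nM MPP8 and 50 nM b-H3(1-18)K9me3 peptide had been exposed to compounds for 30 min beforehand.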

[2] = target: Voltage-gated inwardly rectifying potassium channel KCNH2 (Homo sapiens) (UniProt Q12809); experiment: qHTS Assay for Small Molecule Inhibitors of the Human hERG Channel Activity (AID 588834);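 further: top concentration of the series differs between compounds; on the % scale 0 is the no-effect control and ±100 the full control effect; lower thallium flux fluorescence means stronger hERG block; nearly all actives have a fitted effect of over 50% in size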
Sequence of Voltage-gated inwardly rectifying potassium channel KCNH2 (Homo sapiens) (Q12809 whole entry, looked up): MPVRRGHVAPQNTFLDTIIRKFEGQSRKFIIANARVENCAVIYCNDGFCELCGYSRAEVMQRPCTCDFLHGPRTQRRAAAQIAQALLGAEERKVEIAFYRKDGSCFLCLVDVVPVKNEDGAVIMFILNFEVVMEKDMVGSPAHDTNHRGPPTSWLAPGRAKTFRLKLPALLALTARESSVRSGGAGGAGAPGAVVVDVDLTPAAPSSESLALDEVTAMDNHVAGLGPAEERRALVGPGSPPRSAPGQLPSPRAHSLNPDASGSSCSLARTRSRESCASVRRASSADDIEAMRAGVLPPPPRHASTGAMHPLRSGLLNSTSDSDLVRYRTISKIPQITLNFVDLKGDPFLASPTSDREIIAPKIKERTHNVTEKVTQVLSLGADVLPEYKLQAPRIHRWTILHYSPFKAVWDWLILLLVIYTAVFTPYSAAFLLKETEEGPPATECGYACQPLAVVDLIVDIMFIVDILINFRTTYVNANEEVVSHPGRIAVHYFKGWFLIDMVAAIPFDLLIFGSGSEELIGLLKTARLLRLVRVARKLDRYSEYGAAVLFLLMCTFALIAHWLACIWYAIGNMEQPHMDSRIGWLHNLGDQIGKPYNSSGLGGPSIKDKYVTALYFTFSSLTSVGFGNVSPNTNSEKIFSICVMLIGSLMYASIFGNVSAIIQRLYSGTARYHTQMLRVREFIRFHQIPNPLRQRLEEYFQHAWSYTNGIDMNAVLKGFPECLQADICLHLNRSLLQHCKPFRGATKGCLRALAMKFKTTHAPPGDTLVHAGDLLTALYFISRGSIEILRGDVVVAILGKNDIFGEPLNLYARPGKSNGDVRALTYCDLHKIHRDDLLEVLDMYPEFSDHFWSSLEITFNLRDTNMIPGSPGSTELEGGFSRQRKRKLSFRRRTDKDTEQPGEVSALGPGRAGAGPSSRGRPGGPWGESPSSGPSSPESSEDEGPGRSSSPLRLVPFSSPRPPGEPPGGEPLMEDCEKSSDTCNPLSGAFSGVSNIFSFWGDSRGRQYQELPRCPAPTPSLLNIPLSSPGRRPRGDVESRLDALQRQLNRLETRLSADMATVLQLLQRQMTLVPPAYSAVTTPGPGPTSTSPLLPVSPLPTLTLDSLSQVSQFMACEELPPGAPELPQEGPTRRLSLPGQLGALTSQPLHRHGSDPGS
How it was run: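 Thallium-flux (FluxOR) read-out on FDSS: fluorescence read 10 s before and 2 min after stimulation buffer. hERG-BacMam-transduced U2OS cells, compound exposure about 10 min. AC50 by standard Hill equation.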

[3] = AP1 Signaling Pathway (AID 357; active means well fitted curve in either direction with a large enough effect, not every such curve was filed as active;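 further: ME-180 reporter cells stimulated with EGF at its EC50 level; on the % scale 0 is the no-effect control and ±100 the full control effect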)
How it was run: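 A ratiometric CCF4 readout (405 nm excitation; 460 and 530 nm emission) quantified AP-1-driven beta-lactamase in ME-180 cells after 5 h with compound and EC50 EGF; AC50 values were derived for activators and inhibitors.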

[4] = NFAT Signaling Pathway (AID 444; active means well fitted curve in either direction with a large enough effect, not every such curve was filed as active;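 further: carbachol stimulus at about its EC50 of 1 µM final; on the % scale 0 is the no-effect control and ±100 the full control effect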); settings: Jurkat NFAT-bla M1, carbachol, beta-lactamase ratio, 5 h; at 17.2 µM (top of the series)
How it was run: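 Jurkat cells with NFAT-driven β-lactamase reporter and co-expressed M1 receptor, stimulated with carbachol (final 1 uM, ~EC50), compound titration, 5 h at 37 °C. CCF4 loaded 1 h at RT; 460/530 nm ratio gave %activity and AC50.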

[5] = Stat Signaling Pathway (AID 446; active means well fitted curve in either direction with a large enough effect, not every such curve was filed as active;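 further: ME-180 cervical cancer cells given 40 pM IL-6 alongside compound; SIE-controlled beta-lactamase reporter measured as 460/530 nm FRET emission ratio; on the % scale 0 is the no-effect control and ±100 the full control effect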)
How it was run: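 Emission at 460 and 530 nm (excitation 405 nm) reports SIE-controlled beta-lactamase in ME-180 cells. Cells received compound with 40 pM IL-6 for 5 hrs at 37 C; data scaled between 300 pM IL-6 and 125 nM JAK-inhibitor controls.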

[6] = target: 3',5'-cyclic-AMP phosphodiesterase 4B (Homo sapiens) (UniProt Q07343); experiment: qHTS Assay for Inhibitors of PDE-IV (AID 607; active means well fitted activation curve with a large enough effect in the main read-out, with a control signal flat, not every such curve was filed as active; further: % of control where 0% means no effect)
Sequence of 3',5'-cyclic-AMP phosphodiesterase 4B (Homo sapiens) (Q07343 whole entry, looked up): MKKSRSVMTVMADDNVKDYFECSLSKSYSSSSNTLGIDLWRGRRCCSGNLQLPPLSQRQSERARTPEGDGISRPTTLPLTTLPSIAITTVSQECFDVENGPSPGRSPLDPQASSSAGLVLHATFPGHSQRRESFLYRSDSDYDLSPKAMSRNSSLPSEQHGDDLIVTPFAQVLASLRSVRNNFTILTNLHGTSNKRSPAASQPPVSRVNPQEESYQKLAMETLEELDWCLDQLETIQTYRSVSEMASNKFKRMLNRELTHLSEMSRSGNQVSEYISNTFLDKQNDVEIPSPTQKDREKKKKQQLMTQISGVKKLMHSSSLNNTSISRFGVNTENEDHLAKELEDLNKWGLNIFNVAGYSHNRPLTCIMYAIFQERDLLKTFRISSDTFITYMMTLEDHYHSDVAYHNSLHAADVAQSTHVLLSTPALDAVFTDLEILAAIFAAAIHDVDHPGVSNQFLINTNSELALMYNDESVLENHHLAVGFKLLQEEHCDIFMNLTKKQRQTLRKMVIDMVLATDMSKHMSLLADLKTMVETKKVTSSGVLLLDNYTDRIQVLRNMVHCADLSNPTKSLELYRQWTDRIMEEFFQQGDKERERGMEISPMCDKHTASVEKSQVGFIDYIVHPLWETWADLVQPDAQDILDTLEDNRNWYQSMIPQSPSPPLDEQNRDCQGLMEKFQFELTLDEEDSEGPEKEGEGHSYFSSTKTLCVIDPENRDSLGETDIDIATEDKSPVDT
How it was run: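 The readout is membrane depolarisation from a cAMP-sensing CNG channel, detected with a potential dye at ex 535/em 590. Cells were HEK293-derived (endogenous PDE-IV) at 1000 cells/well, titrated up to 22.9 uM final.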

[7] = target: Peroxisome proliferator-activated receptor delta (Homo sapiens) (UniProt Q03181); experiment: qHTS assay for small molecule agonists of peroxisome proliferator-activated receptor delta signaling (AID 588534; calls by dose curve;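 further: 0% = DMSO basal wells and 100% = positive control agonist at 10 µM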)
Sequence of Peroxisome proliferator-activated receptor delta (Homo sapiens) (Q03181 whole entry, looked up): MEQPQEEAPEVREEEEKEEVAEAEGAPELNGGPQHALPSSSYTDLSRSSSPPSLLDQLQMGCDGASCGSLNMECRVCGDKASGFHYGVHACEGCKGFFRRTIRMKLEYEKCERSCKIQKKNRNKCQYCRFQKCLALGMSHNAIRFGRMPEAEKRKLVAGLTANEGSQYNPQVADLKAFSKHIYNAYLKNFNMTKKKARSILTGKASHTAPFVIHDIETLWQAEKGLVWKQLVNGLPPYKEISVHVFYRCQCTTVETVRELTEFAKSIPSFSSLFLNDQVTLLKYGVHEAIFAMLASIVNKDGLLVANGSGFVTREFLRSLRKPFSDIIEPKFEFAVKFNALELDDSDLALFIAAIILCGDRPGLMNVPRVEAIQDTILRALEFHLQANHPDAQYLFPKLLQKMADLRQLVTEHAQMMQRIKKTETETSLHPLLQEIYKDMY
How it was run: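 Titration series tested in agonist mode on beta-lactamase reporter cells; 18 hrs at 37 C after a 5 hr pre-incubation. Readout: CCF4 fluorescence, 2 hrs RT. Hill equation gives EC50 and maximal response.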

[8] = system: Zika virus NS2B-NS3 protease (linked construct); experiment: Primary screen NINDS Rhodamine qHTS for Zika virus inhibitors (AID 1347160); further: on the % scale 0 is the no-effect control and ±100 the full control effect; nearly all actives have a fitted effect of over 55% in size
How it was run: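 Enzyme (25 nM, linked NS2B-NS3) was preincubated 15 min with compound in 10 mM Tris-HCl pH 8.0, 0.01% Tween 20. Rhodamine110 substrate (1.5 microM) was then added and fluorescence read at start and after 15 min.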

[9] = OV-KATE Cancer Cell Toxicity qHTS against the NCATS CANVASS Library (AID 1347345); further: on the % scale 0 is the no-effect control and ±100 the full control effect
How it was run: (§1)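 Following a 4 h pre-incubation of 1000 seeded cells, compounds were pinned in an 11-pnt dilution series and left for 72 h; viability then came from CellTiter-Glo.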

[10] = HPAF-II Cancer Cell Toxicity qHTS against the NCATS CANVASS Library (AID 1347346); further: on the % scale 0 is the no-effect control and ±100 the full control effect; nearly all actives have a fitted effect of over 55% in size
How it was run: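 1000 HPAF-II cells/well; 4 h pre-incubation; 11-pnt compound titration; 72 h, 37 degrees C/5% CO2; CellTiter-Glo, 15 min RT; luminescence read.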

[11] = UWB1.289 Cancer Cell Toxicity qHTS against the NCATS CANVASS Library (AID 1347347); further: on the % scale 0 is the no-effect control and ±100 the full control effect; nearly all actives have a fitted effect of over 60% in size
How it was run: as §1

[12] = OV-SAHO Cancer Cell Toxicity qHTS against the NCATS CANVASS Library (AID 1347348); further: on the % scale 0 is the no-effect control and ±100 the full control effect; nearly all actives have a fitted effect of over 55% in size
How it was run: as §1

[13] = Panc-1005 Cancer Cell Toxicity qHTS against the NCATS CANVASS Library (AID 1347349); further: on the % scale 0 is the no-effect control and ±100 the full control effect; nearly all actives have a fitted effect of over 60% in size
How it was run: as §1

[14] = SW1088 Cancer Cell Toxicity qHTS against the NCATS CANVASS Library (AID 1347350); further: nearly all actives have a fitted effect of over 75% in size
How it was run: as §1

[15] = COV-362 Cancer Cell Toxicity qHTS against the NCATS CANVASS Library (AID 1347352); further: on the % scale 0 is the no-effect control and ±100 the full control effect
How it was run: (§2)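 1000 cells/well, 4 h pre-incubation 37 °C/5% CO2; 11-pnt titration; 72 h; CellTiter-Glo 15 min RT, luminescence.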

[16] = A2780 Cisplatin Sensitive Ovarian Cancer Cell Toxicity qHTS against the NCATS CANVASS Library (AID 1347353); further: nearly all actives have a fitted effect of over 60% in size
How it was run: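 750 cells/well, 4 h settle; 11-pt cpd titration; 72 h, 37 °C, 5% CO2; ATPLite 10 min RT; luminescence read.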

[17] = UWB1.289-WTBRCA1 Cancer Cell Toxicity qHTS against the NCATS CANVASS Library (AID 1347354)
How it was run: as §2

[18] = HPAF-II 24hr Apoptosis Induction qHTS against the NCATS CANVASS Library (AID 1347356); further: 0% is about no effect
How it was run: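 500 HPAF-II cells/well; compounds in 11-pnt qHTS; 24 h, 37 C/5% CO2; Caspase-Glo 3/7 added, 15 min RT dark; luminescence read. Doxorubicin control.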

[19] = HEK293 18hr Apoptosis Induction qHTS against the NCATS CANVASS Library (AID 1347357); further: 0% is about no effect
How it was run: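 Caspase-3/7 luminescence (DEVD substrate, Caspase-Glo) after 18 h compound exposure of HEK293 cells, 500 cells/well; 11-point series; doxorubicin titration as control.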

[20] = HEK293 24hr Apoptosis Induction qHTS against the NCATS CANVASS Library (AID 1347359); further: 0% is about no effect
How it was run: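 HEK293 cells, 500 per well, exposed to an 11-point compound series for 24 hours at 37 degrees C. Caspase 3/7 activity read by Caspase-Glo luminescence (DEVD substrate) after 15 min at room temperature.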

CC(=O)OCC1=C(C(=O)[O-])N2C(=O)[C@@H](NC(=O)CCC[C@@H](N)C(=O)[O-])[C@H]2SC1.[Zn+2]
active: Potency [1] 44.7 µM
inactive: Potency [2]

c1cncc([C@@H]2CCCCN2)c1
inactive: outcome [3] | activity change, negative = inhibition [4] -6.22% | outcome [5] | Potency [6]

N[C@@H](Cc1ccc(O)c(O)c1)C(=O)O
inactive: Potency [7]

CN(C)Cc1c[nH]c2ccccc12
inactive: outcome [3] | activity change, negative = inhibition [4] 1.81% | outcome [5] | Potency [6] | Potency [8] | Potency [9] | Potency [10] | Potency [11] | Potency [12] | Potency [13] | Potency [14] | Potency [15] | Potency [16] | Potency [17] | outcome [18] | Potency [19] | Potency [20]

NCCc1ccccc1
inactive: Potency [8] | Potency [9] | Potency [10] | Potency [11] | Potency [12] | Potency [13] | Potency [14] | Potency [15] | Potency [16] | Potency [17] | outcome [18] | Potency [19] | Potency [20]

Cc1ccccc1O
inactive: Potency [7] | Potency [2]

CC(C)COC(=O)OCN1C(=O)CN(CCN2CC(=O)N(COC(=O)OCC(C)C)C(=O)C2)CC1=O
inactive: Potency [1]
